Sampled rows, rich in hits. Any-hit rate of the full collection: about 19%.
TDP1 cell noCPT = qHTS for Inhibitors of human tyrosyl-DNA phosphodiesterase 1 (TDP1): qHTS in cells in absence of CPT; DT40 Tdp1-/- hTDP1 cells, no CPT, ATP luminescence, 48 h; Potency, µM (titrated, usually from 46.2 µM), for the others: at the top dose activity change, negative = growth inhibition, most hits filed as inhibitors; 420,000 compounds, 15% hits; AID 686978, 2013; further: potency means the concentration at half of the fitted maximal effect; nearly all actives have a fitted effect of over 55% in size
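Growth kinetics read by CellTiter-Glo luminescence after ≥48 hr at 37 °C. Cells: DT40 Tdp1-/- stably carrying human TDP1, 400 per well, compound exposure in the absence of CPT (DMSO vehicle).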
HT1080 IDH1KD tx = qHTS for induction of synthetic lethality in tumor cells producing 2HG: qHTS for the HT-1080-IDH1KD cell line; Potency, µM (series often up to 46.1 µM), inactives show top-dose activity, negative = toxicity, hits mostly cytotoxic; 360,000 compounds, 2% hits; HT-1080 IDH1 knockdown viability, ATP luminescence, 48 h;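 further: potency means the concentration at half of the fitted maximal effect; 0% = DMSO wells and -100% = cell-free medium wells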
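Luminescent ATP read-out (CellTiter-Glo, 10 min at room temperature) after 48 h compound exposure at 37 °C gave viability of IDH1-knockdown HT-1080 cells. Activity was normalised to DMSO and cell-free wells, then fitted as concentration-response curves.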
HT1080NT lethal = qHTS for induction of synthetic lethality in tumor cells producing 2HG: qHTS for the HT-1080-NT fibrosarcoma cell line | AID 686970, 2013 | HT-1080-NT fibrosarcoma viability, CellTiter-Glo ATP luminescence, 48 h | Potency, µM (highest dose often 46.1 µM), for inactives: at the highest dose activity, negative = less viability, actives largely listed as cytotoxic | 360,000 compounds, 1.6% hits;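 further: NT is the 2HG producing partner of a matched IDH1 knockdown line; potency means the concentration at half of the fitted maximal effect; 0% = DMSO-treated cells and -100% = media-only wells without cells; nearly all actives have a fitted effect of over 55% in size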
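HT-1080-NT; 750 cells/well; 5% FBS RPMI; 48 h compound, 37 degrees C; CellTiter-Glo luminescence; curve fitting and curve-class assignment.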
DT40 TDP1 CPT = qHTS for Inhibitors of human tyrosyl-DNA phosphodiesterase 1 (TDP1): qHTS in cells in presence of CPT. AID 686979, 2013. 420,000 compounds, 12% hits. chicken DT40 Tdp1-/-;hTDP1 cells + 20 nM CPT, ATP luminescence, 48 h. Potency, µM (series often up to 46.2 µM), for inactives: top-dose activity change, negative = growth inhibition, most hits filed as inhibitors; further: potency means the concentration at half of the fitted maximal effect; nearly all actives have a fitted effect of over 55% in size
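Cell growth measured by CellTiter-Glo luminescence after a minimum 48 h, 37 C compound exposure with 20 nM CPT in Tdp1-knockout DT40 cells stably expressing hTDP1, seeded 400/well; qHTS titration format.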
IL-1B inflam inh = qHTS for Inhibitors of Inflammasome Signaling: IL-1-beta AlphaLISA Primary Screen; 360,000 compounds, 4.7% hits; activity change, % at 57.5 µM; THP-1 LPS/ATP IL-1B secretion, AlphaLISA, 16 h; active compounds read low; AID 743279, 2014; in the data active means activity change below about -50%; inconclusive means mostly about -30% to -49%
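THP-1 cells pretreated 1 hr with compounds (up to 57.5 uM final), then stimulated with LPS (250 ng/mL final) plus ATP (1.25 mM final); secreted IL-1B measured by AlphaLISA after 16 hr, decreased signal indicating inhibition.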
The depositor's hits bear a star; u = inconclusive; x = no result given; ! = repeats disagree; [ ] = remark or other dose. Unless noted, the call rests on the fitted dose curve; in most records, active means well fitted curve in the direction sought with a large enough effect; inconclusive means small, poorly fitted or top-dose-only effect, or another doubt; inactive means no such curve, though single readings can be large; an effect the other way counts as inactive or inconclusive. Unless noted, on the % scale 0 is the no-effect control and ±100 the full control effect.

SMILES	TDP1 cell noCPT	HT1080 IDH1KD tx	HT1080NT lethal	DT40 TDP1 CPT	IL-1B inflam inh
CC(CCC(=O)O)C1CCC2C3C(=O)CC4CC(=O)CC[C@@]4(C)C3CC(=O)[C@]12C (some centres not stated)	-4%	x	x	6%	x
Cc1nn(-c2ccccc2)c2c1C(c1ccc3c(c1)OCO3)SCC(=O)N2 (configuration not stated)	u	-2%	14%	u	-30
Cc1cc2c(C(C)C)c(O)c(O)c(C=O)c2c(O)c1-c1c(C)cc2c(C(C)C)c(O)c(O)c(C=O)c2c1O	5.8µM*	x	x	5.8µM*	x
OC[C@@H](O)[C@H]1O[C@@H]2O[C@H](C(Cl)(Cl)Cl)O[C@@H]2[C@H]1O	0%	x	x	6%	x
COCCCN=Cc1c(O)[nH]c(=S)[nH]c1=O	-9%	8%	-1%	1%	-11
CN(C)c1ccc(P(=O)(OC2CCCCC2)C(Nc2ccccc2)c2cccnc2)cc1 (configuration not stated)	21µM*	-19%	-21%	u	-52*
CCNC(=S)NCCC1=c2ccccc2=N/C1=C\c1c(O)n(C)c(=O)n(C)c1=O	21µM*	-1%	-2%	u	0
C=C(C)[C@@H]1CC[C@]2(C(=O)O)CC[C@]3(C)C(CCC4[C@@]5(C)CC[C@H](O)C(C)(C)C5CC[C@]43C)C12 (some centres not stated)	7.3µM*	u	u	6.5µM*	41
CNC(C)CC1CCCCC1 (configuration not stated)	-14%	x	x	-3%	x
COc1ccc(-n2nnnc2C(c2cccc(OC)c2OC)N2CCC(n3c(=O)[nH]c4ccccc43)CC2)cc1 (configuration not stated)	5.2µM*	u	u	8.2µM*	-22
Cc1cccc(-n2c(/C=C/c3ccc([N+](=O)[O-])o3)nc3ccccc3c2=O)c1	4.6µM*	u	5%	3.3µM*	-104*
COP(=O)(/C=C(\Cl)c1ccccc1)/C=C(\Cl)c1ccccc1	-24%	0%	7%	-24%	-5
CCCCCCn1c(=O)c(C(=O)Nc2ncccc2O)c(O)c2ccccc21	5.2µM*	-3%	5%	5.2µM*	10
CS(=O)(=O)N(CC(=O)N1CCN(Cc2ccc3c(c2)OCO3)CC1)Cc1ccc(Cl)cc1	u	u	-9%	11µM*	-14
CN1CCN(c2cc(N3CCCC3)c([N+](=O)[O-])cc2F)CC1	u	-6%	-6%	-26%	u
Cc1nc2ccccc2c(=O)n1-c1cc([N+](=O)[O-])cc([N+](=O)[O-])c1	u	-4%	-6%	u	0
CC(=O)N1c2ccc(S(=O)(=O)NCC3CCC(C(=O)Nc4cc(C)cc(C)c4)CC3)cc2CC1C (configuration not stated)	16µM*	x	x	21µM*	x
O=C(O)/C=C\CO	0%	x	x	-1%	x
CN(C)c1ccc(-[n+]2c(-c3ccccc3)cc(-c3ccccc3)cc2-c2ccccc2)cc1	0.41µM*	2.6µM*	10µM*	0.33µM*	-92*
Cc1cc(OCC(=O)N2C[C@H]3C[C@@H](C2)c2cccc(=O)n2C3)c2c(C)c(C)c(=O)oc2c1	-7%	-1%	-10%	1%	7
COc1cc(C2c3cc4c(cc3C(OC(C)=O)[C@H]3COC(=O)C23)OCO4)cc(OC)c1OC (some centres not stated)	0.033µM*	x	x	1µM*	x
Cn1cc(C(=O)OCC(=O)NC2CCCCC2)c2ccccc21	-16%	1%	-5%[9.24 µM]	-15%	-22
CC(C)[N+]12CCC(CC1)C(C(O)(c1ccccc1)c1ccccc1)C2 (configuration not stated)	-21%	3%	-5%	-11%	-1
C[C@@H]1CNC(=O)c2c(C(=O)Nc3ccc(CNC(=O)OC(C)(C)C)cc3)ncn21	9.2µM*	-10%	-12%	23µM*	-12
COC(=O)C1=C(c2cc3ccccc3o2)C[C@@H]2CC[C@H]1N2C(=O)N1CCC(C)CC1	2.9µM*	-19%	-14%	4.6µM*	-1
SMILES	TDP1 cell noCPT	HT1080 IDH1KD tx	HT1080NT lethal	DT40 TDP1 CPT	IL-1B inflam inh
COC(=O)C1=C(c2ccc(S(C)(=O)=O)cc2)C[C@@H]2CC[C@H]1N2C(=O)NCc1cccc2ccccc12	x	11%	8%	29µM*	-11
O=C(Oc1ccccc1)N1CCC2(CC1)CN(Cc1ccncc1)C2	u	x	x	-19%	x
Cc1ccc([C@H]2C[C@@H](O)[C@H](n3cc(COC(=O)c4ccccc4)nn3)CN2C(=O)C2CCCCC2)cc1	u	0%	0%	-23%	-26
CC(C)C(=O)Nc1ccc([N+](=O)[O-])c(C(F)(F)F)c1	13µM*	-20%	-8%	13µM*	8
CCCCCn1c(=O)c(C(=O)Nc2cccc(C)n2)c(O)c2ccccc21	u	11%	26%	29%	33
C=CCn1c(O)c(C(CC)=NCCc2c[nH]c3ccccc23)c(=O)[nH]c1=O	16µM*	u	u	u	33
COc1ccc(OCC(=O)N2CCN(Cc3cc(=O)n4nc(-c5ccc(OC)cc5)sc4n3)CC2)cc1	21µM*	x	x	15µM*	x
CC1CCCC(C)N1/N=C/c1c[nH]c2ccc(Br)cc12 (configuration not stated)	u	u	21µM*	u	-93*
CCc1ccccc1N1C(=O)NC(=O)/C(=C\c2cc(C)n(C)c2C)C1=O	-26%	20%	12%	14%	-3
COC[C@H]([C@@H](O)[C@@H](O)C(=O)NCC[C@@H](C)c1nc(/C=C/C[C@H]2OC3(C[C@H](O)[C@H]2C)OC([C@@H](C[C@@H](O)[C@@H](C)[C@@H](O)[C@@H](C)/C=C(C)/C(C)=C/C=C/C(C)=C\C#N)OC)[C@@H](OP(=O)(O)O)C3(C)C)co1)N(C)C (some centres not stated)	0.0016µM*	x	x	0.0022µM*	x
CCC1=CCN(CCc2c(C)[nH]c3ccccc23)CC1	0.58µM*	0%	2%	2%	-8
Cn1c(O)c(C(=Nc2ccccc2)SCc2ccc(Cl)cc2)c(=O)n(C)c1=O	3.3µM*	u	u	4.6µM*	15
O=C(COc1ccccc1)N1CCN(C/C=C/c2ccccc2)CC1	21µM*	1%	3%	16µM*	-13
Cc1nn(-c2nc3ccccc3s2)c(C)c1Oc1ccccc1O	u	13µM*	13µM*	18µM*	-79*
CC[C@]1(C(=O)OC)[C@H]2C(=O)N(Cc3ccccc3)C(=O)[C@H]2[C@H]2CN=C(SCc3ccc(C(=O)OC)cc3)N21	u	-1%	4%	21µM*	19

High-throughput results from PubChem BioAssay.
